# From PubChem BioAssay (NCI)
# About 79,000 compounds went through this panel and 15% of them were active in at least one assay; those are over-represented in the sample as a whole. A number with no mark means an inactive call. Calls of active or inactive are those of the source. No stated cut-off is given here; in the data, active means growth inhibition above about 70%; inactive means the rest. Where a SMILES comes first, the peptide text is derived from it. [ ]: non-standard residue; d: D form. The star is where a group is joined. Cbz = O=C(OCc1ccccc1)*; Nva = CCC[CH](N)C(=O)O
# What was measured:
# [1] = NCI Yeast Anticancer Drug Screen. Data for the rad50 strain (AID 155);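 further: 0% = growth of vehicle-only cultures of the same strain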; conditions: S. cerevisiae rad50 strain growth inhibition; at 50.0 µM; stronger effect = higher value
# Procedure, shortened: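 Readout: growth inhibition relative to vehicle-treated cultures. Compound exposure was carried out in a genetically defined yeast strain deficient in DNA damage repair.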
# [2] = NCI Yeast Anticancer Drug Screen. Data for the mec2-1 strain (AID 157); conditions: S. cerevisiae mec2-1 strain, at 50.0 µM, stronger effect = higher value
# Procedure, shortened: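 Readout is yeast growth inhibition, normalised to vehicle-treated controls, in the mec2-1 strain exposed to compound.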
# [3] = NCI Yeast Anticancer Drug Screen. Data for the sgs1 mgt1 strain (AID 161);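 further: 0% = growth of cultures given vehicle only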; conditions: S. cerevisiae sgs1 mgt1 strain, at 50.0 µM, stronger effect = higher value
# Procedure, shortened: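 Compounds are added to genetically altered yeast, and growth is compared with cultures given vehicle alone to give percent inhibition.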
# [4] = NCI Yeast Anticancer Drug Screen. Data for the cln2 rad14 strain (AID 165);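 further: 0% = growth equal to vehicle treated cultures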; conditions: S. cerevisiae cln2 rad14 strain, at 50.0 µM, stronger effect = higher value
# Procedure, shortened: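 Relative to vehicle controls, growth inhibition of compound-treated cln2 rad14 yeast was recorded.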
# [5] = NCI Yeast Anticancer Drug Screen. Data for the bub3 strain (AID 167); conditions: S. cerevisiae bub3 mutant strain, at 50.0 µM, stronger effect = higher value
# Procedure, shortened: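 Readout: yeast growth inhibition, expressed relative to vehicle-only wells. The test organism is a mutant strain from a panel with lesions in DNA repair or checkpoint genes.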
# [6] = NCI Yeast Anticancer Drug Screen. Data for the mlh1 rad18 strain (AID 175); conditions: S. cerevisiae mlh1 rad18 strain growth inhibition; at 50.0 µM; stronger effect = higher value
# Procedure, shortened: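 Test agents were incubated with a yeast strain of defined genotype (DNA damage repair defect). Inhibition of growth was derived by comparison with vehicle-exposed cultures.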
SMILES,growth inhibition [1],growth inhibition [2],growth inhibition [3],growth inhibition [4],growth inhibition [5],growth inhibition [6]
NC(N)=NC(=S)Nc1ccc(Cl)cc1,21.6%,1.6%,7.55%,-4%,-15.7%,31.1%
CCC(CC)C(O)(C(=O)O)C(CC)CC,14.1%,13.7%,3.95%,3.3%,8.5%,32.8%
Cc1cc(N(CCC#N)CCC#N)ccc1/C=C1N=C(/C=C\c2ccccc2)N(NC(=O)CC(=O)Nc2ccccc2Cl)C\1=O,14.6%,-0.8%,1.55%,11.3%,2.8%,5.05%
Cn1cnc2cc(NCCO)c([N+](=O)[O-])cc2c1=O,11.1%,18.9%,4.5%,11.4%,24.4%,24.3%
C=CCOc1cc2c(cc1C(C)c1ccc(OCC)cc1)OCO2 (stereo unspecified),51.6%,14.8%,-14.6%,-19.4%,-10.8%,-32.3%
O=C(Nc1ccccc1)NC1CCCC1,4.65%,7.85%,-1.8%,-5.5%,-12.2%,-1.2%
CC1CS(=O)(=O)CC(C)S1(=O)=O (stereo unspecified),-8.6%,-1.55%,-5.95%,-4.3%,14.7%,-7.05%
CCCC(NC(=O)OCc1ccccc1)C(=O)NC(C(=O)O)C(C)CC (stereo unspecified) (Cbz-[Nva]-Ile-OH; configuration not given here),26.3%,12.4%,2.75%,29.1%,4.55%,9.6%
CCC(=O)C(CC)c1ccc(OC)cc1OC (stereo unspecified),-1.75%,-31.4%,-6.15%,3.85%,7.3%,15.6%
CCOC(=O)COc1cc2c(cc1Cc1ccc3c(c1)OCO3)OCO2,0.6%,1.95%,-0.7%,5.65%,16.2%,0.95%
Nc1ncnc2c1[nH]c(=O)n2-c1ccccc1,-46.6%,-30.5%,-16.6%,-1.3%,-17.1%,-6.9%
C#CC1(NC(=O)c2ccccc2C(=O)Nc2cccc(C(F)(F)F)c2)CCCCC1,-12.9%,-19.1%,-14.2%,11.3%,-20.1%,-14.2%
CC(C(=O)O)C(C)(O)C(C)(C)C (stereo unspecified),-3.9%,1.05%,-5.25%,-37.4%,12.2%,-6.95%
CCOC(=O)c1c(C#N)c2cnn(-c3ccccc3)c2n2cccc12,14.1%,9.8%,-2.25%,-64.2%,-8.25%,36.1%
COc1ccc2c(c1)CCCN2c1ccc(N=C(N)N)cc1,2.95%,-6.35%,-1.75%,-17.8%,27.9%,16.5%
O=C(NC1(C(=O)O)CCCC1)C(F)(F)F,-13.8%,14.7%,-14.2%,-25.3%,2.45%,-8.25%
O=S(=O)(NC1c2ccccc2Oc2ccccc21)c1ccc2ccccc2c1,28.4%,11.1%,16.6%,19.1%,9.65%,39.7%
COC(=O)C(=O)c1c(C(=O)OC)nc2nnc(N)n2c1C1CC1,-5.6%,11.8%,7.75%,-17.9%,-5.35%,4.25%
Cc1cn(C2OC3COC2C3O)c(=O)[nH]c1=O (stereo unspecified),-20.8%,0.55%,10.7%,27.2%,-6%,-4.75%
CCCCc1nc(CCCC)nc(CCCC)n1,-6.75%,-14.2%,-12.8%,-2.45%,-2.8%,1.15%
Clc1ccc2oc(N3CCOCC3)nc2c1,20.6%,23.6%,22%,-13.4%,15.7%,4.1%

SMILES,growth inhibition [1],growth inhibition [2],growth inhibition [3],growth inhibition [4],growth inhibition [5],growth inhibition [6]
C1CCCNCCNCCNCC1,-4.4%,-17.1%,-18.9%,16.1%,-20.8%,19.1%
O=C1c2ccccc2-c2nnc(-c3ccc(Cl)cc3)cc21,-29.1%,-14.2%,-18.2%,-16.9%,-24.2%,-18.3%
Clc1ccc(-c2nnc(-c3ccccc3)o2)cc1Cl,-8.4%,-24.8%,-0.4%,16%,-18.9%,-6.5%
CC(C)c1cc(C(C)C)c(Cc2c(C(C)C)cc(C(C)C)cc2C(C)C)c(C(C)C)c1,15%,14.2%,0.3%,0.55%,-2%,20.3%
c1ccc(C2CCN3c4ccc5ccccc5c4NCC23)cc1 (stereo unspecified),36%,68%,45.6%,14.5%,88.8% (active),67.3%
CCCC(C)C(O)CC (stereo unspecified),-27.1%,-28.9%,7.45%,13.3%,-19.5%,-10%
COc1ccc(N2C(=O)C3CC(c4ccc(Br)cc4)c4c([nH]c5ccccc45)C3C2=O)cc1 (stereo unspecified),1.7%,-14.4%,5.55%,-51.8%,2.9%,-4.95%
C=C(C)COc1ccc2c(c1)CCC1C2CCC2(C)C1CCC2(C)O (stereo unspecified),21%,0.45%,3.75%,17.6%,-0.9%,6.6%
Cc1cccc(OCC(O)CN(Cc2ccsc2)c2ccccn2)c1 (stereo unspecified),18.4%,16.4%,18.2%,37.3%,14.9%,8.2%
COC(=O)c1nnn(-c2cccc(Cl)c2)c1N,3.7%,-6.1%,-0.25%,15.7%,-26.9%,20.4%
Cc1ccc(C(C)C)nc1,17.1%,18.5%,19.1%,25.2%,22.5%,26.7%
CSc1nc2nc(C)c(C)nc2c(=O)[nH]1,-21.9%,-19.4%,-43.5%,3.9%,-0.75%,-32%
O=C(O)C(Sc1ccccc1)c1ccccc1 (stereo unspecified),0.8%,-8.2%,-0.05%,-32.4%,-21.9%,-21.6%
O=c1c(CN(CCO)CCO)c(-c2ccccc2)sc2ccccc12,-3.45%,-24.6%,-28.1%,13.1%,-13.8%,14.7%
CSC(=NCCN=C(NS(=O)(=O)c1ccc(Cl)cc1)SC)NS(=O)(=O)c1ccc(Cl)cc1,5.95%,-5.3%,7.15%,1.5%,4.15%,5.8%
CCOC(=O)C(C#N)C1CC2CCC1C2 (stereo unspecified),-30.2%,-57.4%,-22.2%,-4.9%,-27.1%,-56.8%
N#CC(c1ccc(Cl)cc1)c1cccc(C(C#N)c2ccc(Cl)cc2)n1 (stereo unspecified),28.9%,13.6%,38%,32.1%,38.4%,25.3%
COc1cc(C=NCc2ccccc2)cc(OC)c1O,-1.05%,19.2%,4.7%,-14.6%,19.8%,8.9%
Cc1ccc(C)c(OC(=O)Nc2ccccc2)c1,-3.15%,4.8%,-10.1%,-4.1%,-3.7%,-11.9%
CCCCNC(=O)Oc1cccc2ccccc12,4.3%,-6.8%,7.7%,-4.35%,29.8%,-6.4%
